These results are taken from PubChem BioAssay.

Each structure is given as a SMILES string.

A short description of this assay: JC-1 mitochondrial signal, unstimulated HepG2 cells – cell-based, JC-1 fluorescence, 24 h, 100 nL compound, profiling panel (AID 1167). Also: test concentration not given here. The note with it: HepG2 mitochondrial potential, higher = more signal.
In the case of `COC(=O)[C@@]1(Cc2ccc(OC)cc2)[C@H]2c3cc(C(=O)N(C)C)n(Cc4ccc(C)o4)c3C[C@H]2CN1C(=O)c1ccccc1`, the z-score was 4.47.

For the molecule `CCCCCN1CC=CC23O[C@@H]4/C=C\CCC(C)OC(=O)C4[C@H]2C(=O)N(C(CO)C(C)C)[C@@H]3C1=O` (stereo partly specified), the z-score was -0.224.

Molecule `CCOC(=O)C[C@H]1[C@H](OC(=O)c2ccccc2-c2ccccc2)[C@@H](NC(=O)c2ccc3ccccc3n2)c2cc(OCCCO)ccc2N1C(=O)Cc1ccc(OC)cc1` came in with a z-score of 0.972.

`O=C1OCCC/C=C\[C@H]2OC34C=CCN(c5ccc6ccccc6c5)C(=O)[C@H]3N(CCO)C(=O)[C@@H]4C12` (stereo partly specified) came in with a z-score of -0.00127.

In turn, `O=C1N(Cc2ccccc2)c2ccccc2C[C@]12N=C(c1ccc(OCCCO)cc1)O[C@@H]2c1ccccc1` registered a z-score of -1.05.

As for `O[C@@H](Cc1ccccc1)[C@@H](/C=C/C1CC1)N(CC#Cc1ccccc1)Cc1ccccc1Br`, the z-score was -1.79.

`O=C(C1N=C(c2ccc(OCCCO)cc2)N(c2ccccc2)O1)N1CCCCC1` (stereo unspecified): the z-score amounted to 0.223.

As for `CC(C)[Si]1(C(C)C)OCc2cc(-c3ccc(-c4ccc(Cl)c(Cl)c4)o3)nc(-c3ccccc3)c21`, the z-score is -1.18.

`COc1ccc([Si](C)(C)[C@@H]2[C@@H](CCO)O[C@]3(C(=O)N(Cc4ccccc4)c4ccc(NC(=O)[C@H](C)O)cc43)[C@H]2C)cc1`: the z-score is -2.7.

On to `COc1cc(NN2C(C(O)c3ccc(N(C)C)cc3)C=CC3C(=O)N(c4ccccc4)C(=O)C32)cc(OC)c1OC` (stereo unspecified), for which the z-score was -0.112.

`Cn1cccc1C(O)C1C=CC2C(=O)N(c3ccccc3)C(=O)C2N1Nc1ccccc1` (stereo unspecified) came in with a z-score of -1.3.

In turn, `CCOC(=O)C=Cc1cccc(C)c1O` gave a z-score of -0.768.

The molecule `COC(=O)C1=CC(CCCO)=CC(c2cccs2)N(Cc2cccc(OC(F)(F)F)c2)C=C1C(=O)OC` (stereo unspecified) displayed a z-score of 0.996.

Turning to `[N-]=[N+]=Nc1ccccc1[C@@H]1OC(c2ccc(OCCCO)cc2)=N[C@]1(Cc1ccccc1)C(=O)N1CCCCC1`, the z-score worked out at 0.408.

Regarding `C=CCNC(=O)[C@@H]1[C@H]2C(=O)O[C@H](c3ccccc3)[C@H](c3ccccc3)N2[C@H](c2ccc(O)cc2)[C@@]12C(=O)N(C(=O)OCCOC)c1ccc(C#CC3=CCCCC3)cc12`, the z-score is -1.9.

On to `CCOC(=O)C[C@H]1[C@H](OC(=O)c2cc3ccccc3oc2=O)[C@@H](NC(=O)CC(C)C)c2cc(OCCCO)ccc2N1C(=O)c1ccc2ccccc2n1`, for which the z-score is -0.858.

With `NCCCCCNC(=O)[C@@H]1C[C@@H]2C(=O)N[C@@H](CCCCN)C(=O)N2[C@@H]1c1ccc(O)cc1`, the z-score is -0.573.

With `CC(C)C(CO)N1C(=O)[C@@H]2C3C(=O)OCCC/C=C\[C@H]3OC23C=CCN(Cn2nnc4ccccc42)C(=O)[C@@H]13` (stereo partly specified), the z-score was -0.45.

In the case of `[N-]=[N+]=NCc1ccccc1C[C@@]1(C(N)=O)N=C(c2ccc(OCCCO)cc2)O[C@@H]1c1ccccc1`, the z-score is -0.864.

As to `CCOC(=O)C[C@H]1[C@H](OC(=O)c2ccc(C(=O)c3ccccc3)cc2)[C@@H](NC(=O)CC(C)C)c2cc(OCCCO)ccc2N1C(=O)c1ccccc1`, the z-score is 1.49.

On to `CC(C)[Si](C#C[Si](C(C)C)(C(C)C)C(C)C)(O[C@H](c1ccccc1)c1cn(Cc2ccccc2)nn1)C(C)C`, for which the z-score turned out to be 1.63.

`COC(=O)C/C=C/C[C@]1(O)C(=O)N(C)c2ccccc21` came in with a z-score of 1.25.

`CN1C(=O)C2C=CC(C(O)c3cccn3C)N(Nc3ccc([N+](=O)[O-])cc3[N+](=O)[O-])C2C1=O` (stereo unspecified): the z-score was -1.58.

As for `C=CCN1Cc2ccccc2[C@@H]2OC(c3ccc(OCCCO)cc3)=N[C@]2(CC=C)C1=O`, the z-score came out at 0.752.

As for `CCCC=C(CCC)[C@@H](NP(=O)(c1ccccc1)c1ccccc1)c1ccc(-c2ccccc2)cc1`, the z-score is -4.76.

`C=C(COC)C(=O)CC[C@@H](OC(C)=O)c1cccc(OCCO)c1` showed a z-score of -0.0521.

In turn, `CCOC(=O)C1=CC[C@@H](c2ccccc2F)N(S(=O)(=O)c2ccc(C)cc2)[C@H]1c1ccccc1` displayed a z-score of 2.25.

In turn, `O=C1O[C@H](c2ccccc2)[C@H](c2ccccc2)N2[C@H]1[C@@H](C(=O)O)[C@]1(C(=O)Nc3ccc(C#CCCO)cc31)[C@H]2c1ccccc1OCCO` had a z-score of -0.892.

Turning to `COc1cc2c(cc1O)C(C1CC1)N(C)CC2` (stereo unspecified), the z-score was found to be 0.283.

Regarding `COC(=O)[C@@]1(Cc2ccc(OC)cc2)[C@H]2c3cc(C(=O)N4CCCC4)n(CCO)c3C[C@H]2CN1C(=O)c1ccccc1`, the z-score was 1.59.

On to `[N-]=[N+]=Nc1ccccc1C[C@]1(C(=O)N2CCOCC2)COC(c2ccc(OCCCO)cc2)=N1`, for which the z-score is 0.943.

For `O=C1C2C=CC(C(O)c3ccco3)N(Nc3ccccc3F)C2C(=O)N1c1ccccc1` (stereo unspecified), the z-score was -1.27.

As for `CCCCCN1CC=CC23O[C@@H]4/C=C\CCCOC(=O)C4[C@H]2C(=O)N(C(C)CO)[C@@H]3C1=O` (stereo partly specified), the z-score came to 0.37.

Take `COC(=O)c1c(CC[C@@H](CO)NC(=O)N2CCC[C@H]2Cn2cc(C3(O)CCCCC3)nn2)oc(C(C)=O)c1C(=O)OC`: the z-score was 0.223.

Take `CCCCNC(=O)c1ccc(C#CC(C)(C)C)c(OC(C)=O)c1`: the z-score was -0.75.

With `COc1ccccc1CN1C(=O)c2ccccc2[C@](Cc2ccccc2I)(C(=O)O)[C@@H]1c1ccc(CO)cc1`, the z-score is -0.199.
